The list is not random: actives were taken first. Their share in the collection is about 9.2%.
Lamin A splicing: modulators of lamin A splicing. Potency, µM (doses to about 46.1 µM), inactives show at the highest dose ratio change, negative = inhibition, most hits filed as inhibitors. HeLa LMNA splicing GFP/RFP minigene ratio, 48 h. hit rate 0.01% among 200,000; active = well fitted inhibition curve with a large enough effect in the signal ratio, with a control signal flat, not every such curve was filed as active; inconclusive = small, poorly fitted or top-dose-only effect, or effect the other way, or a change in a side signal; the % refers to the signal ratio; note: % is set by controls: 0 for no effect and ±100 for the full control effect
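S3 HeLa cells stably expressing lamin A-EGFP splicing minigene plus DsRed2, 600 cells/well, 48 h compound exposure at 37C. Laser-scanning cytometry; analysed as GFP (500-530 nm)/RFP (575-640 nm) total intensity ratio; 0.5% DMSO vehicle.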
HPGD block: inhibitors of human 15-hydroxyprostaglandin dehydrogenase (HPGD). P15428. purified HPGD, NADH fluorescence kinetic, PGE2 substrate. Potency, µM, for the others: at the highest dose activity change, negative = inhibition, most hits filed as inhibitors. hit rate 4.3% among 150,000; note: % is set by controls: 0 for no effect and ±100 for the full control effect
Target sequence (P15428 whole entry, looked up): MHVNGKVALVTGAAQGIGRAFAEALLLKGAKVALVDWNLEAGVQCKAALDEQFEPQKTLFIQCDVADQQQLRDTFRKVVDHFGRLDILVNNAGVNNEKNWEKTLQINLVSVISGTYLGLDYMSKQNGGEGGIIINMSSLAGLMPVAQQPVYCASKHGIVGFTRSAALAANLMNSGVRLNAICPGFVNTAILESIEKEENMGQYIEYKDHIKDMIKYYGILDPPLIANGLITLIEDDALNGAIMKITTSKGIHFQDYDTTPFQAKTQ
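20 nM HPGD preincubated 15 min at room temperature with compound in 50 mM Tris-HCl pH 8, 0.01% Tween 20. Started with 1 mM NAD+ and 30 uM prostaglandin E2; NADH fluorescence (360/450 nm) read 5 times over 30-s intervals, last minus first.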
ALDH1A1 block: blocks purified human ALDH1A1 activity | hit rate 7.3% among 220,000 | AID 1030 | Purified ALDH1A1, NADH fluorescence, propionaldehyde substrate | P00352 | Potency, µM (highest dose often 75.3 µM), for the others: top-dose activity, negative = inhibition, usual class: inhibitors;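 note: plate controls were no enzyme wells and a reference inhibitor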
HTT aggregate: mutant huntingtin aggregation inhibition | PC12 HttQ103-GFP aggregates, Acumen cytometry, 40 h | Potency, µM (titrated, usually from 46.1 µM), for inactives: top-dose activity change, negative = inhibition, hits mostly inhibitors | hit rate 1.1% among 220,000; active = well fitted curve in the direction sought with a large enough effect; inconclusive = small, poorly fitted or top-dose-only effect, or another doubt; inactive = no such curve, though single readings can be large; an effect the other way counts as inactive or inconclusive; note: % is set by controls: 0 for no effect and ±100 for the full control effect; nearly all actives have a fitted effect of over 60% in size
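Aggregate formation scored by laser-scanning cytometer (488 excitation, 500–530 emission) in lysed PC12 cells expressing Q103-GFP after 100 nM tebufenozide induction; library tested in dose series, with ATPLite reagent added in the multiplex.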
KDM4E inh: JMJD2E (human) inhibition. AID 2147. B2RXH2. JMJD2E catalytic domain, FDH-coupled NADH fluorescence (FDH is formaldehyde dehydrogenase). hit rate 1.6% among 230,000. Potency, µM (titrated, usually from 57.1 µM), without a hit: top-dose activity change, negative = inhibition, hits mostly inhibitors;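 note: 0% = wells with enzyme and -100% = buffer wells without enzyme; nearly all actives have a fitted effect of over 50% in size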
Target sequence (B2RXH2 1-337 limits assumed): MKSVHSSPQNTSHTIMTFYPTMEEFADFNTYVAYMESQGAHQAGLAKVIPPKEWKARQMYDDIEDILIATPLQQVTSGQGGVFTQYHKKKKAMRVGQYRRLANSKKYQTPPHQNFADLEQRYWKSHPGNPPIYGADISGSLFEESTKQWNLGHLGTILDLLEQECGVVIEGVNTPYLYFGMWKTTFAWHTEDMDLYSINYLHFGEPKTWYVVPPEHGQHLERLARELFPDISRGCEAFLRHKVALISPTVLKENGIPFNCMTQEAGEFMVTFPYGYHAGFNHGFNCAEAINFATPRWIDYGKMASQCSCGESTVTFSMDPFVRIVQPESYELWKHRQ
HTT ATP protect: protects HTT-Q103 PC12 cells, measured by ATP. hit rate 0.14% among 230,000. Potency, µM (titrated, usually from 56.4 µM), inactives show cytoprotection (ATP increase), usual class: activators. PC12 HTT-Q103 induced, cytoprotection, ATP luminescence, 40 h; active = well fitted curve in the direction sought with a large enough effect; inconclusive = small, poorly fitted or top-dose-only effect, or another doubt; inactive = no such curve, though single readings can be large; an effect the other way counts as inactive or inconclusive; note: % of control where 0% means no effect; nearly all actives have a fitted effect of over 45% in size
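ATP quantification (ATPlite) reports survival of PC12 cells in which tebufenozide, 100 nM final, switches on Htt exon 1 with 103 glutamines linked to GFP; compounds are titrated.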
* = called active by the depositor; ? = inconclusive; / = no result shown; [ ] = another dose, or the depositor's remark. Unless noted, calls come from the whole dose curve; as a rule, active = well fitted inhibition curve with a large enough effect (not every such curve was filed as active); inconclusive = small, poorly fitted or top-dose-only effect, or another doubt; inactive = no such curve, though single readings can be large or run the other way. Potency is the fitted concentration of half-maximal effect.

SMILES | Lamin A splicing | HPGD block | ALDH1A1 block | HTT aggregate | KDM4E inh | HTT ATP protect
COc1ccc(N(C(=O)C(C)C)S(=O)(=O)c2ccc(Cl)cc2)cc1 | -6% | -13% | ? | -27% | 0% | -21%
Cn1c(-c2ccc(Cl)cc2)cnc1NCc1cc2c(cc1[N+](=O)[O-])OCO2 | -14% | 0% | 14µM* | 4% | ? | -10%[10 µM]
CCOc1ccc(NS(=O)(=O)CC23CCC(CC2=O)C3(C)C)cc1 (stereo not given) | -8% | -5% | 5% | -13% | 18% | 13%
Cc1ccc(C)n1CCN1CCN(CC(=O)Nc2ccc(S(N)(=O)=O)cc2)CC1 | ? | -7% | 25µM* | ? | -1% | 3%
COc1ccc2c(c1)Cc1sc(NC(=O)c3cccnc3)nc1-2 | -16%[46 µM] | / | 3.5µM* | 18% | -28% | -32%
Cc1cccc2sc(NC(=O)CN(C)S(=O)(=O)c3cccs3)nc12 | ? | -6% | -9% | 16µM* | -7% | -15%
Cc1nc(N)c(C#N)c(-c2cccnc2)c1C | -11% | -11% | 1% | 6.3µM* | ? | 1%[10 µM]
N#Cc1nc(Cc2ccccc2)oc1NCc1ccccc1Cl | ? | -20% | ? | 8.9µM* | -1% | -3%
CCCOC(=O)c1c(NC(=O)C2C3C=CC(C3)C2C(=O)O)sc2c1CCC(C)C2 (stereo not given) | / | / | 10µM* | -5%[9.22 µM] | 6% | -23%[10 µM]
C/C(CCc1ccc2c(c1)OCO2)=N\NC(=O)c1ccccc1 | 0% | -6% | 9% | 12% | 20% | 3%[10 µM]
CCCCn1nnc(NC(=O)c2sc3cc(Cl)ccc3c2Cl)n1 | ? | -26% | ? | 0.63µM* | -4% | -2%
CSc1ccccc1NC(=O)COc1ccccc1Cl | 11% | 25µM* | -12% | 5% | ? | -13%
COc1cccc2c1C(=O)c1c(O)c3c(c(O)c1C2=O)C[C@@](O)(C(=O)CO)C[C@@H]3O[C@H]1C[C@H](N)[C@H](O)[C@H](C)O1 | ? | -14% | ? | / | ? | -88%
O=[N+]([O-])c1ccc(N2CCCCC2)cc1 | / | / | / | -5%[9.22 µM] | 2% | -10%[10 µM]
Cc1cc(=O)oc(C)c1C(=O)OCC(=O)c1ccccc1 | 18% | ? | 16µM* | 6% | 0% | -4%[10 µM]
CNc1ncncc1-c1ccccc1OC | 9% | -16% | ? | / | -3% | 14%
COc1ccccc1NC(=O)Cn1c(SCC(=O)N(C)c2ccccc2)nc2ccccc21 | 0%[46 µM] | / | / | / | / | /
Cc1ccc2cc(CN(CC3CCCO3)C(=S)Nc3ccccc3)c(=O)[nH]c2c1 (stereo not given) | 23%[46 µM] | / | ? | 12%[9.22 µM] | 2% | -6%[10 µM]
Cc1cc(SCC(=O)c2cc3ccccc3o2)nc2ccccc12 | 3% | 35µM* | 28µM* | -13% | ? | -40%
COc1ccc(NC(=S)NC(NC(=O)CCl)C(Cl)(Cl)Cl)c([N+](=O)[O-])c1 (stereo not given) | / | / | ? | 4%[9.22 µM] | -9% | 7%[10 µM]
COC(=O)[C@@H]1C[C@H]2CC[C@H](O)C[C@H]2N1Cc1c(F)cccc1Cl | / | -11% | 0% | / | 4% | 13%
O=C1C(C2=NC(c3ccccn3)C3C(=O)N(c4ccccc4)C(=O)C23)=C(O)c2ccccc21 (stereo not given) | / | / | / | -20%[9.22 µM] | 11% | -19%[10 µM]
Clc1ccc(CNc2ccccc2NCc2ccc(Cl)nc2)cn1 | ? | / | -5% | 0%[9.22 µM] | ? | -10%[10 µM]
COc1cc(C(=O)NNC(=O)c2ccc(NC(C)=O)cc2)cc(OC)c1OC | / | / | 5% | -17% | 0% | /
CCn1c(CCn2c3ccccc3c3ccccc32)n[nH]c1=S | ? | ? | 28µM* | 10% | ? | /
SMILES | Lamin A splicing | HPGD block | ALDH1A1 block | HTT aggregate | KDM4E inh | HTT ATP protect
CC1=C(C(=O)OCC(C)C)C(c2cccc(F)c2)N2C(=O)C(C)SC2=N1 (stereo not given) | 5% | ? | 0.45µM* | 4% | 3% | 12%[10 µM]
COc1cccc(NC(=O)C2CCC(CNS(=O)(=O)c3cccs3)CC2)c1 (stereo not given) | ? | / | 13µM* | -1% | 7% | -6%
COc1cccc2c1C(=O)C=C(C)C2=O | ? | -5% | ? | 14µM* | -13% | 9%[0.074 µM]
CC1(C)CCC(NC(=O)[C@H](N)CCC(=O)O)CC1 | / | / | / | / | / | -8%[1.9 µM]
CCCCCOC(=O)c1[nH]c2c(c1C)C(=O)CC(c1ccco1)C2 (stereo not given) | ? | -8% | 28µM* | -17% | 1% | -38%
N#C/C(=C1/SCC(c2ccccc2Cl)S1)n1ccnc1 (stereo not given) | ? | / | / | 1% | / | 22%
CCOC(=O)N1CCc2c(sc(NC(=O)c3ccc(S(=O)(=O)N4CCCC4)cc3)c2C#N)C1 | ? | -21% | ? | -30% | -9% | 2%[10 µM]
COc1ccc(-n2cnc3cc(C(=O)NCCN4CCOCC4)ccc32)cc1 | / | / | -5% | -4% | -4% | -19%
O=C1NC(=O)/C(=C\c2ccc(Oc3ccc([N+](=O)[O-])cn3)cc2)S1 | ? | 13µM* | ? | 10% | 3% | -2%[1.9 µM]
O=C(c1ccc(-c2ccccc2)cc1)N1CCC(C(=O)N2CCCC2)CC1 | -16% | 16µM* | -14% | -13% | -28% | 16%[0.074 µM]
O=C(COC(=O)c1cnccn1)NCc1ccc2c(c1)OCO2 | 19%[46 µM] | / | 2% | 14% | 7% | -13%
COc1cccc(C2CC(C(F)(F)F)n3ncc(C(=O)NC(C)(C)C)c3N2)c1 (stereo not given) | 3% | -14% | 1% | 10% | 6% | -4%
Cc1cccc(NC(=S)NCc2ccc(F)cc2)c1 | ? | -29% | ? | 16% | 3% | /
C=CCSC1=C(C#N)C(c2ccccc2)CC(=O)N1 (stereo not given) | -8% | 1% | ? | 12% | 1% | 8%[10 µM]
Cc1ccc2cc(CN(Cc3cccs3)Cc3nnnn3CC3CCCO3)c(=O)[nH]c2c1C (stereo not given) | -4% | ? | ? | 3% | ? | -32%
COc1ccc(-c2nc3sc(CCNC(=O)Cc4ccc(F)cc4)c(C)n3n2)cc1 | 3%[46 µM] | / | / | / | / | /
CCC(OC(=O)c1nsc(Cl)c1Cl)C(=O)NCc1ccco1 (stereo not given) | 6% | 10µM* | ? | -6% | 4% | 1%
CCN(CC)S(=O)(=O)c1ccc2c(c1)nc(CN(C)C(=O)Nc1ccc(C)c(F)c1)n2C | -21%[46 µM] | / | / | / | / | /
COC(=O)c1ccccc1NC(=O)C1CCC(=O)N1S(=O)(=O)c1ccc(C)cc1 (stereo not given) | 0% | -5% | 9% | 18% | 6% | -8%
COC(=O)C1(C(=O)OC)C/C=C\C/C=C\c2ccccc2C1C[N+](=O)[O-] (stereo not given) | / | -2% | 9% | / | -4% | -3%
COc1cccc2c(=O)n(CC(=O)N3CCCc4ccccc43)ccc12 | 6% | -10% | 10µM* | ? | ? | -34%
COc1ccc(C(=O)NCCn2ccc3ccccc32)c(OC)c1 | ? | ? | 10µM* | -32% | 5% | 8%

Bioassay records: PubChem, National Center for Advancing Translational Sciences (NCATS)
